From PubChem BioAssay
AI-2 QS modul = Vibrio harveyi AI-2 quorum sensing modulation; Vibrio harveyi JMH597 AI-2 luminescence/OD600 ratio, 9 h; stronger effect = lower value; strain lacks LuxN and CqsS sensors; 0 = neutral-control median; activity change, % at 7.5 µM; 300,000 compounds, 0.4% hits; in the data active = activity change below about -75%, passing the limit was not always enough; inconclusive = no clear call, values can overlap the other calls;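 also: luminescence divided by OD600 gain over 9 h not by final OD600 alone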
NR3A LBD binder = modulates the human NR3A ligand-binding domain; Tm shift relative to glycine control, % at 25 µM; NR3A LBD differential scanning fluorimetry, Tm shift; 0% = protein alone, 100% = glycine-bound protein; 340,000 compounds, 2.5% hits;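 active = melting temperature shift of at least 10% of the positive control shift, at one fixed dose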
Cardio protect = protects H9c2 cardiomyocytes from peroxide injury; protection from H2O2 cell death, % at 20 µM; H2O2 injury protection, ATPLite, 2 h; AID 588492; 360,000 compounds, 0.63% hits;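 active = compounds giving at least 50% protection of heart cells from peroxide-induced death in the single-dose screen, raw or plate-pattern-corrected value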
NTR1 ag = agonists of human neurotensin receptor NTR1. AID 493036. P30989. 330,000 compounds, 0.17% hits. activation, % at 20 µM. NTR1-U2OS beta-arrestin-GFP spot imaging, agonist mode;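 active = activation at or above 40% of the spot to cytoplasm intensity ratio, with at least 20 cells analyzed; inconclusive = wells under 20 cells, flagged as cytotoxic or low count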
Target sequence (P30989 whole entry, looked up): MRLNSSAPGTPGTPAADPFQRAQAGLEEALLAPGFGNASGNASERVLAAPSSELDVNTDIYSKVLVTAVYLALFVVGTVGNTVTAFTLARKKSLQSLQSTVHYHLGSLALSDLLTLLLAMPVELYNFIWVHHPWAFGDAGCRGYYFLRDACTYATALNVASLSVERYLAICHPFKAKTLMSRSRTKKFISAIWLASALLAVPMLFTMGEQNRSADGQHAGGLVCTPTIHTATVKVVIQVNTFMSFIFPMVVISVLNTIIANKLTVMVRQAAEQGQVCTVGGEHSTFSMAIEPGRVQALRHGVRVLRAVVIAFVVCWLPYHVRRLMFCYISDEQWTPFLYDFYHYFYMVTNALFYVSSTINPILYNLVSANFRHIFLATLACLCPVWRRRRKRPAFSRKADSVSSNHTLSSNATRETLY
Mot1-301 SUMO = blocks SUMOylation pathway, rescuing yeast Mot1-301 growth | S. cerevisiae Mot1-301 growth rescue, ATP luminescence, 38.5C; percent above DMSO median, 100 means doubled | growth rescue, % at 18.8 µM | 320,000 compounds, 1% hits;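 active = every valid replicate shows activation above 250% relative to neutral control wells; inactive = the rest, any valid replicate at or below 250%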
AHR act = human AHR activation | AID 2796 | 320,000 compounds, 2.5% hits | activation, % at 5 µM | AHR-responsive luciferase reporter cells, luminescence; in the data active = activation above about 47%
Of the large screens only hits and unclear results are named; the others gave an inactive call. Rows were chosen to be rich in hits. Some 6.2% of all compounds tested hit in one or more screens of this group.

O=C(Nc1cnn(Cc2ccc(Cl)cc2Cl)c1)c1cc(-c2cccs2)on1	none
CC(=O)Nc1nc(C)c(-c2csc(Nc3cccc([N+](=O)[O-])c3)n2)s1	none
COc1cccc(-n2c(SCC(N)=O)nc3c([nH]c4ccccc43)c2=O)c1	AHR act 74.6
COC(=O)c1ccc(NC(=O)C2CCN(C(=O)c3cc(OC)c(OC)c(OC)c3)CC2)cc1	Mot1-301 SUMO 336 (no result: AI-2 QS modul)
CCCn1nnnc1NCc1ccccc1OCC	none
O=C(COc1ccc(/C=N/NC(=O)c2ccccc2O)cc1)Nc1ccccc1	NR3A LBD binder 15.8
CCn1cc(C2=NC(CC(C)C)CO2)c2ccccc21 (stereo unspecified)	AHR act 66.7
O=C(Nc1ccccc1)C(=O)Nc1cccnc1	none
S=C(Nc1ccccc1)N1CCC(Cc2ccccc2)CC1	none
Cc1cc(S(=O)(=O)Nc2cccc(C(=O)O)c2)c(C)c(S(=O)(=O)c2ccc(Cl)cc2)c1	none
COc1cc(/C=C2\SC(=Nc3ccccc3)NC2=O)cc(Cl)c1O	NR3A LBD binder 12.5
Cc1c(C(=O)Nc2ccc3nc(N4CCOCC4)sc3c2)oc2ccccc12	Cardio protect 58 (no result: AI-2 QS modul)
O=c1c2ccccc2nnn1-c1ccc(Br)cc1	AHR act 117.2
Cc1cccc(C)c1NC(=O)CN(C)C(=O)c1ccc2nc[nH]c2c1	none
COc1cc(/C=C2/SC(=S)N(Cc3ccccc3)C2=O)ccc1O	NR3A LBD binder 20
O=C(Nc1cccc(Cl)c1)OCc1cn(-c2ccccc2)nn1	NR3A LBD binder 11
Cc1ccc(S(=O)(=O)N(C)C)cc1NC(=O)c1cc(S(=O)(=O)N2CCCCC2)ccc1N1CCOCC1	none (no result: AI-2 QS modul, Mot1-301 SUMO, AHR act)
CCOC(=O)c1nc(Nc2ccc(C(=O)O)cc2)c2ccccc2n1	NR3A LBD binder 14
Cc1ccc(NS(=O)(=O)c2ccc(NC(=O)c3ccc(-c4ccccc4)cc3)cc2)c(C)c1	NR3A LBD binder 10
Oc1cc(OCc2ccccc2)ccc1-c1[nH]ncc1-c1ccccc1	NR3A LBD binder 17
O=C(OCCN1C(=O)c2cccc3c(N4CCOCC4)ccc(c23)C1=O)c1ccc(Cl)cc1Cl	NR3A LBD binder 11 (no result: NTR1 ag)
CN(CC(=O)Nc1ccc(F)cc1)CC(=O)NC1CCCCC1	none (no result: AI-2 QS modul)
Cc1ccccc1CN1CCN(C(=O)CC(C)C)CC1	none
COc1ccc(-c2noc(-c3cc(C)cc(C)c3)n2)cc1OC	none
Cc1cccc(-n2ccnc2CN2CCN(C3CCCC3)C(CCO)C2)c1 (stereo unspecified)	none
CSc1nc2ccccc2cc1/C=C(\C#N)c1ccccc1	NR3A LBD binder 19
Cc1noc(C)c1C(=O)OCC(=O)NC(=O)NC12CC3CC(CC(C3)C1)C2	none
Cc1cc(C)cc(N2CC(C(=O)Nc3cc(C)on3)CC2=O)c1 (stereo unspecified)	Mot1-301 SUMO 340.6 (no result: AI-2 QS modul)
O=C(O)c1cccc(NC(=O)c2ccccc2NC(=O)c2ccccc2F)c1	none
CCCc1cc(=O)[nH]c(Nc2ccc3c(c2)OCCO3)n1	AHR act 70.7
CCOC(=O)c1c(C)[nH]c(C(=O)OCc2ccc(C)cc2)c1C	AHR act 49
O=C(Nc1nccs1)c1cncc(Br)c1	AHR act 56
C=CCc1c(C)nc(C)nc1N/N=C/c1ccc(F)cc1	AHR act 77
COc1ccc2noc3c2c1C(=O)c1ccccc1-3	none
O=C(Nc1ccc2c(c1)OCCO2)c1cc(-c2ccccc2)nc2ccccc12	none
CC(=O)c1cccc(NC(=O)/C=C/c2ccc([N+](=O)[O-])s2)c1	NR3A LBD binder 10 (no result: NTR1 ag, Mot1-301 SUMO, AHR act)
O=C(CC[C@H]1O[C@@H](n2cnc3c(NC(=O)c4ccccc4)ncnc32)[C@H](O)[C@@H]1O)NCC1CCN(Cc2ccccc2)CC1	none (no result: AI-2 QS modul, NR3A LBD binder, NTR1 ag, Mot1-301 SUMO, AHR act)
Cc1nc(NC(C)C)c2cnn(CCc3ccccc3)c2n1	AHR act 59
CC(C)(C)Cc1c(-c2ccc(F)cc2)nc2ccc(Br)cn12	none (no result: AI-2 QS modul, NR3A LBD binder, NTR1 ag, Mot1-301 SUMO, AHR act)
CCSc1nnc(NC(=O)C2Cc3ccccc3CN2S(=O)(=O)CC)s1 (stereo unspecified)	Cardio protect 64
O=C(C#Cc1ccccc1)Nc1ccc(F)cc1	AI-2 QS modul inconclusive
O=C(c1ccccc1)c1cnc(Nc2ccc(Cl)c(Cl)c2)s1	NR3A LBD binder 29.3
Cc1ncoc1C(=O)N1CCCC(N2CCN(c3cccc(C(F)(F)F)c3)CC2)C1 (stereo unspecified)	AHR act 55.1
COC(=O)c1ccc2[nH]c(CO)c(-c3ccccc3)c2c1	none
COc1ccc2c3n([n+]([O-])c2c1)CCN=C3c1cc(Cl)c(N)c(Cl)c1	AHR act 69.3 (no result: AI-2 QS modul)
Cc1ccc(-n2ncc3c(=O)[nH]c(SCC(=O)N4CCOCC4)nc32)cc1	none
COc1cc([N+](=O)[O-])ccc1NC(=O)CSc1nc2ccccc2n1-c1ccccc1	AHR act 61.3 (no result: NR3A LBD binder, Cardio protect)
Cc1cccc(C)c1N=C1SC(CC(=O)Nc2c(C)cccc2C)C(=O)N1CCc1ccccn1 (stereo unspecified)	Mot1-301 SUMO 468
Cc1cc(C)n2nc(-c3sccc3-n3c(C)ccc3C)cc2n1	AHR act 52
CS(=O)(=O)Nc1ccccc1C(=O)NCCSc1ccccc1	none (no result: AI-2 QS modul)
Cc1csc2ncc(C(=O)Nc3ccccc3Cl)c(=O)n12	none
O=C(c1cccs1)N1CCN(c2ncc(C(F)(F)F)cc2Cl)CC1	NR3A LBD binder 11
Cc1ccccc1CN1[C@@H]2c3ccccc3C[C@@H]2OCCS1(=O)=O	none
CCOC(=O)Cc1ccc(Nc2nc(NCCOC)nc3ccsc23)cc1	none (no result: AI-2 QS modul, NR3A LBD binder, NTR1 ag, Mot1-301 SUMO, AHR act)
CC(C)c1ccc(NC(=O)c2snc3ccc(Cl)cc23)cc1	NR3A LBD binder 10, AHR act 55
CCOC(=O)C(C(=O)OCC)N(C#N)c1nc(SC)nc(N(C)C)n1	AHR act 62
COc1ccc(NC(=O)COc2cccnc2[N+](=O)[O-])cc1OC	none
CCOC(=O)N1CCN(Cc2nc(CC3CC3)no2)CC1	none
Cc1cccc(NC(=O)CS(=O)CC(=O)Nc2cnc3ccccc3c2)c1C (stereo unspecified)	none
Cc1cccc(C(=O)NCC(=O)Nc2ccc(S(=O)(=O)Nc3nc(C)cc(C)n3)cc2)c1	none
NS(=O)(=O)c1ccc(CCNC(=O)C2CCC(CNS(=O)(=O)c3ccc(Br)s3)CC2)cc1 (stereo unspecified)	NR3A LBD binder 13
Cc1cccc(Nc2nc(N)nc(CSc3nccn3C)n2)c1	AHR act 75 (no result: Mot1-301 SUMO)
Cn1nnnc1Sc1ncnc2scc(-c3ccc([N+](=O)[O-])cc3)c12	NR3A LBD binder 13.5 (no result: AI-2 QS modul)
Cc1nc2c(OCCN3C(=O)c4ccccc4C3=O)cccn2c1N(C)C(=O)CCC1CCCC1	none (no result: AI-2 QS modul, NR3A LBD binder, NTR1 ag, Mot1-301 SUMO, AHR act)
CCOC(=O)N1CCC(NC(=O)c2cc3c(-c4ccccc4F)nn(C)c3s2)CC1	Cardio protect 50
Nc1cc2c(cc1Br)-c1ccc(F)cc1C2O (stereo unspecified)	NR3A LBD binder 18.4 (no result: AI-2 QS modul, NTR1 ag, Mot1-301 SUMO, AHR act)
CCCCC(=O)NC(=S)Nc1cccc(NC(=O)CC)c1	none (no result: Mot1-301 SUMO)
CC(C)(C)NC(=O)NC(=O)CSc1ccc(S(=O)(=O)N2CCCCC2)cn1	none (no result: AI-2 QS modul)
